Laboratory results published in PubChem BioAssay (Tox21).
Inconclusive results are not listed. The source made the active and inactive calls. Unless noted, the call rests on the fitted dose curve.

How the values were obtained:
[1] = qHTS assay to identify small molecule antagonists of the retinoid-related orphan receptor gamma (ROR-gamma) signaling pathway - cell viability counter screen (AID 1159520; active means well fitted curve in the direction sought with a large enough effect in the repeat runs; an effect the other way counts as inactive or inconclusive; further: nearly all actives have a fitted effect of over 50% in size; further: potency means the concentration at half of the fitted maximal effect)
Summary of the method: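 Cytotoxicity was read from cellular ATP (CellTiter-Glo luminescence) after 16 hr at 37 C with 1 uM doxycycline induction. The inducer was added 2 hr after compound transfer to Tet-on ROR gamma CHO cells.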

[2] = qHTS assay to identify small molecule agonists of the AP-1 signaling pathway - cell viability counter screen (AID 1159525); further: nearly all actives have a fitted effect of over 55% in size
Summary of the method: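 Luminescent ATP readout (Cell Titer Glo, 30 min RT), normalised to DMSO and tetra n-octyl ammonium bromide controls. Cells were ME-180 AP-1-bla in 0.5% dialyzed FBS Opti-MEM, with a 5 h, 37 °C compound exposure.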

[3] = qHTS assay to identify small molecule agonists of the AP-1 signaling pathway (AID 1159526)
[4] = target: Retinoic acid receptor RXR-alpha (Homo sapiens) (UniProt P19793); test: qHTS assay to identify small molecule agonists of the RXR signaling pathway (AID 1159527); further: nearly all actives have a fitted effect of over 35% in size
Summary of the method: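 Reporter activation is measured as beta-lactamase activity via FRET substrate cleavage (emission 460/530 nm) in HEK 293T cells expressing an RXR-alpha-driven bla construct, following 16 hr compound exposure at 37 C.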

[5] = qHTS assay to identify small molecule agonists of the RXR signaling pathway - cell viability counter screen (AID 1159529; active means well fitted curve in the direction sought with a large enough effect in the repeat runs; an effect the other way counts as inactive or inconclusive; further: series mostly up to about 77 µM; nearly all actives have a fitted effect of over 50% in size)
Summary of the method: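 Tox21 10K compounds were tested for cytotoxicity against GeneBLAzer RXR-alpha HEK 293T cells grown in 2% charcoal-stripped FBS. Exposure lasted 16 hr at 37 C, 5% CO2; viability read by CellTiter-Glo luminescence.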

[6] = target: Nuclear receptor ROR-gamma (Homo sapiens) (UniProt P51449); test: qHTS assay to identify small molecule antagonists of the retinoid-related orphan receptor gamma (ROR-gamma) signaling pathway (AID 1159521; active means well fitted curve in the direction sought with a large enough effect in the repeat runs; an effect the other way counts as inactive or inconclusive;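 further: CHO cells with doxycycline inducible ROR-gamma driving an RORE luciferase reporter; top concentration of the series differs between compounds; nearly all actives have a fitted effect of over 50% in size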)
Summary of the method: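 Readout: ONE-Glo luciferase luminescence, 30 min at room temperature. System: Tet-on RORγ CHO, RORE-LUC. Sequence: compound 2 h, doxycycline 1 uM final, 16 h at 37 C.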

[7] = target: Peroxisome proliferator-activated receptor delta (Homo sapiens) (UniProt Q03181); test: qHTS assay to identify small molecule agonists of the peroxisome proliferator-activated receptor delta (PPARd) signaling pathway (AID 743212)
Summary of the method: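 HEK293H UAS-bla reporter cells, human PPARd system; compounds delivered in DMSO after 5 h plating, then at 37 C. Beta-lactamase FRET read, 2 h RT substrate step.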

[8] = qHTS assay to identify small molecule antagonists of the peroxisome proliferator-activated receptor delta (PPARd) signaling pathway - cell viability counter screen (AID 743213; active means well fitted curve in the direction sought with a large enough effect in the repeat runs; an effect the other way counts as inactive or inconclusive; further: nearly all actives have a fitted effect of over 50% in size)
Summary of the method: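 CellTiter-Glo was added to PPARd-bla HEK293H wells following 17 h compound treatment in the presence of 300 nM L165041. Luminescence was recorded after 30 min at room temperature.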

[9] = target: Bile acid receptor (Homo sapiens) (UniProt Q96RI1); test: qHTS assay to identify small molecule agonists of the farnesoid-X-receptor (FXR) signaling pathway (AID 743220; active means well fitted activation curve with a large enough effect in the signal ratio in the repeat runs, not every such curve was filed as active; the % refers to the signal ratio)
Summary of the method: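 Beta-lactamase reporter under UAS control in GeneBLAzer FXR HEK 293T cells (5000/well) measured with LiveBLAzer FRET substrate after 2 h at room temperature. Compound exposure lasted 16 h at 37C.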

[10] = qHTS assay to identify small molecule antagonists of the farnesoid-X-receptor (FXR) signaling pathway - cell viability counter screen (AID 743221; active means well fitted cell-killing curve with a large enough effect in the repeat runs, not every such curve was filed as active; further: nearly all actives have a fitted effect of over 50% in size)
Summary of the method: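 CellTiter-Glo, 30 min RT, luminescence; same wells as the LiveBLAzer FRET read. Cells: FXR-UAS-bla HEK 293T. Treatment: compound with chenodeoxycholic acid 50 uM final, 16 h at 37 C.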

[11] = qHTS assay to identify small molecule agonists of the vitamin D receptor (VDR) signaling pathway - cell viability counter screen (AID 743224; active means well fitted curve in the direction sought with a large enough effect in the repeat runs; an effect the other way counts as inactive or inconclusive)
Summary of the method: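 Viability is measured in the same wells as the VDR-bla reporter assay: after 16 h compound treatment and 2 h substrate loading, CellTiter-Glo is added and luminescence read 30 min later.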

[12] = qHTS assay to identify small molecule antagonists of the vitamin D receptor (VDR) signaling pathway - cell viability counter screen (AID 743225; active means well fitted curve in the direction sought with a large enough effect in the repeat runs; an effect the other way counts as inactive or inconclusive; further: nearly all actives have a fitted effect of over 50% in size)
Summary of the method: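 Cytotoxicity toward the VDR-bla HEK 293T line was scored by ATP-based CellTiter-Glo luminescence, read in the wells already used for the beta-lactamase readout after 16 h compound treatment under 3 nM 1-alpha,25-dihydroxyvitamin D3 stimulation.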

[13] = qHTS assay to identify small molecule agonists of the farnesoid-X-receptor (FXR) signaling pathway - cell viability counter screen (AID 743218; active means well fitted curve in the direction sought with a large enough effect in the repeat runs; an effect the other way counts as inactive or inconclusive; further: potency means the concentration at half of the fitted maximal effect; nearly all actives have a fitted effect of over 45% in size)
Summary of the method: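 Cytotoxicity counter-screen run in parallel, same wells: FXR-UAS-bla HEK 293T cells dosed 16 h at 37 C, viability read by CellTiter-Glo luminescence after 30 min at room temperature.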

[14] = target: Vitamin D3 receptor (Homo sapiens) (UniProt P11473); test: qHTS assay to identify small molecule agonists of the vitamin D receptor (VDR) signaling pathway (AID 743222)
Summary of the method: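 Quantitative HTS agonist-mode screen: compounds in DMSO were pin-transferred onto VDR-bla cells and incubated 16 h at 37C, 5% CO2. Reporter activity was detected with LiveBLAzer B/G FRET substrate after 2 h at room temperature.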

Measured: Potency

Sequence of Retinoic acid receptor RXR-alpha (Homo sapiens) (P19793 whole entry, looked up): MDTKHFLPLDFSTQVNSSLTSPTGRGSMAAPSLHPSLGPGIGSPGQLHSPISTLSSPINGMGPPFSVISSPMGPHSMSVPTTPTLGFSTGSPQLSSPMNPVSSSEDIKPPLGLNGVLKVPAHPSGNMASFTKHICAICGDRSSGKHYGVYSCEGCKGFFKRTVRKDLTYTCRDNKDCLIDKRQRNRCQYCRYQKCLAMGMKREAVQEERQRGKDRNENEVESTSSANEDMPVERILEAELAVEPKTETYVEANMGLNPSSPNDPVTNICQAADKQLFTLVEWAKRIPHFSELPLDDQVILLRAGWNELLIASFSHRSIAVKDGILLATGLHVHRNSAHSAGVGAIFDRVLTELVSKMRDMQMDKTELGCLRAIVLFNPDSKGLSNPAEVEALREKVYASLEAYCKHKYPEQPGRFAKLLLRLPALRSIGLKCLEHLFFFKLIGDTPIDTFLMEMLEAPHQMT
Sequence of Peroxisome proliferator-activated receptor delta (Homo sapiens) (Q03181 whole entry, looked up): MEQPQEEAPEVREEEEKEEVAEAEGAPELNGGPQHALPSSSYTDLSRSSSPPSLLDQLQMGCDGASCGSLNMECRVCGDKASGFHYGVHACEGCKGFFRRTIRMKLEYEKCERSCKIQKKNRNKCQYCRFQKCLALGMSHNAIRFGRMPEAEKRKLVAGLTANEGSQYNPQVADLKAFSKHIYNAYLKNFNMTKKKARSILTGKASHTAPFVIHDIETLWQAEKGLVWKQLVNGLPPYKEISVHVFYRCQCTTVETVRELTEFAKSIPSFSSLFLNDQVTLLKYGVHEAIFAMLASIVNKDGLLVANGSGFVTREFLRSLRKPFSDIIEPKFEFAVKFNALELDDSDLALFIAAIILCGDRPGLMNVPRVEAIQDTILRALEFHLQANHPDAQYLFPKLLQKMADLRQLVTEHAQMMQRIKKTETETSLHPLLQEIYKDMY
Sequence of Vitamin D3 receptor (Homo sapiens) (P11473 whole entry, looked up): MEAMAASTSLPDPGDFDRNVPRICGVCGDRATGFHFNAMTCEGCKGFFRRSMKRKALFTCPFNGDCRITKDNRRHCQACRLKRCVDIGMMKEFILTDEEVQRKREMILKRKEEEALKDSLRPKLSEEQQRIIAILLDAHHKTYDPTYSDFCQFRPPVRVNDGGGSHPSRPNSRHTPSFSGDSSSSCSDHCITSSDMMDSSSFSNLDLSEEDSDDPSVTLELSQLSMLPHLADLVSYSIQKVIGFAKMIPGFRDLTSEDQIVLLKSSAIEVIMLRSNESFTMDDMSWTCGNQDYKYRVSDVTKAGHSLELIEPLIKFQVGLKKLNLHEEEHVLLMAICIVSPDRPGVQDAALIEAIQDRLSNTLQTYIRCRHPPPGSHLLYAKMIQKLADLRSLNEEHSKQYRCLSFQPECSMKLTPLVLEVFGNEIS
Sequence of Bile acid receptor (Homo sapiens) (Q96RI1 whole entry, looked up): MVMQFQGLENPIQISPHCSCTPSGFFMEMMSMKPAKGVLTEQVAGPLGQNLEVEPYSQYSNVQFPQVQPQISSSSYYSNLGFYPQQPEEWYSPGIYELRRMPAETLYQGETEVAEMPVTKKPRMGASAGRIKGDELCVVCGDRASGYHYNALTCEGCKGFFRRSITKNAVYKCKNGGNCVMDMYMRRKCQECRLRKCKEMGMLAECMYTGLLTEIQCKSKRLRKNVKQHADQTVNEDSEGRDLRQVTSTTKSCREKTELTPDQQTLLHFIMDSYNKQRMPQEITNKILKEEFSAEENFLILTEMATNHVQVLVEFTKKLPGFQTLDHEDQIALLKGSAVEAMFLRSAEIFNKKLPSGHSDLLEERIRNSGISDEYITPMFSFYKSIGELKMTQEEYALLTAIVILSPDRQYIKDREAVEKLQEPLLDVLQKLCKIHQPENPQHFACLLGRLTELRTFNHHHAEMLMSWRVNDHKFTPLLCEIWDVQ

CCOC(=O)c1ccccc1S(=O)(=O)NC(=O)Nc1nc(Cl)cc(OC)n1
inactive: [1] | [2] | [3] | [4] | [5]

COc1ccc(OC)c(C=O)c1
inactive: [6] | [2] | [4] | [5]

CC(=[OH+])/C=C(/C)[O-].CC(=[OH+])/C=C(\C)[O-].CC(=[OH+])/C=C(\C)[O-].[Al]
inactive: [6] | [2] | [3] | [4] | [5]

Nc1ccc(Cl)cc1C(=O)c1ccccc1
inactive: [1] | [2] | [4] | [5]

CCCCCCCCCCBr
inactive: [6] | [2] | [4] | [5]

CC(C)C(=O)Cl
inactive: [1] | [3] | [4] | [5]

Fc1ccc(Oc2ccnc3cc(Cl)cc(Cl)c23)cc1
active: [11] 49 µM
inactive: [7] | [8] | [9] | [10] | [12] | [6]

Clc1ccc(Oc2ccccc2)cc1
inactive: [6] | [2] | [3] | [4] | [5]

O=C1c2ccccc2C(=O)C1C(=O)C(c1ccccc1)c1ccc(Cl)cc1 (centres undefined)
inactive: [7] | [8] | [10] | [14] | [2]
active: [13] 38.9 µM | [11] 21.9 µM | [1] 30.6 µM

Nc1c(Oc2ccccc2)cc(O)c2c1C(=O)c1ccccc1C2=O
inactive: [2] | [4] | [5]

N#CCCO
inactive: [1] | [2] | [3] | [4] | [5]

CCOP(=S)(OCC)SCS(=O)(=O)CC
inactive: [1] | [2] | [3] | [4] | [5]
